The record followed here is the supplement of paper PMC7366291.

Where a name gives a salt, the structure may show the parent alone.

For this experiment, the system named is Danio rerio Tg(wt1b:EGFP) embryo, pronephros. Description: fraction of imaged embryos annotated as normal kidney; higher = less nephrotoxic; extreme values may be limits of the assay. The note with it: 25 µM; exposure: 24-48 hpf. The gist of the method: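 The value given is the share of embryos in each treatment scored as having a normal kidney. To obtain it, dechorionated Tg(wt1b:EGFP) zebrafish embryos were treated from 24 to 48 hpf at 28.5°C with 25 μM compound in 0.5% DMSO, in 5 mM HEPES-buffered E3 with 0.003% PTU. Pronephroi were imaged by widefield fluorescence (470 nm, 10 z-slices), and every embryo was annotated by hand from maximum projections.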
On to `Cc1onc(-c2ccccc2)c1C(=O)N[C@@H]1C(=O)N2[C@@H]1SC(C)(C)[C@@H]2C(=O)O` [Oxacillin sodium], for which the “fraction of imaged embryos annotated as normal kidney” value (from here on “fraction of imaged embryos annotated”) came out at 0.833. As to `Cc1ccccc1C(OCCN(C)C)c1ccccc1` (stereo unspecified) [Orphenadrine hydrochloride], the “fraction of imaged embryos annotated” value turned out to be 0.833. For the compound `CN[C@@H]1[C@@H](O)[C@@H](O[C@@H]2[C@@H](O)[C@H](O[C@H]3OC(CN)=CC[C@H]3N)[C@@H](N)C[C@H]2N)OC[C@]1(C)O` [Sisomicin sulfate], the “fraction of imaged embryos annotated” value is 0.833.

For `O=C(CCCN1CCC(O)(c2ccc(Br)cc2)CC1)c1ccc(F)cc1` [Bromperidol], the “fraction of imaged embryos annotated” value came out at 1.

For `CCCCC1(COC(=O)CCC(=O)O)C(=O)N(c2ccccc2)N(c2ccccc2)C1=O` [Suxibuzone], the “fraction of imaged embryos annotated” value came out at 0.75.

`Cc1ccsc1/C=C/C1=NCCCN1C` [Morantel tartrate]: the “fraction of imaged embryos annotated” value was found to be 0.5.

With `CN1CCN(c2c(F)cc3c(=O)c(C(=O)O)cn4c3c2SCC4)CC1` [Rufloxacin], the “fraction of imaged embryos annotated” value came to 1. With `Cc1c(NC(=O)c2cccnc2)c(=O)n(-c2ccccc2)n1C` [Nifenazone] the figure was 0.833. Take `COC(=O)N/N=C/c1c[n+]([O-])c2ccccc2[n+]1[O-]` [Carbadox]: the “fraction of imaged embryos annotated” value was 0.833.

As for `Cc1cc(O)c(C(=O)N[C@@H](C(=O)N[C@@H]2C(=O)N3C(C(=O)O)=C(CSc4nnnn4C)CS[C@H]23)c2ccc(O)cc2)cn1` [Cefpiramide], the “fraction of imaged embryos annotated” value stood at 0.833.

Consider `CNCCC=C1c2ccccc2CCc2ccccc21` [Nortriptyline hydrochloride], for which the “fraction of imaged embryos annotated” value was determined as 0.833.

In the case of `NC(=O)OCC(O)COc1ccc(Cl)cc1` (stereo unspecified) [Chlorphensin carbamate], the “fraction of imaged embryos annotated” value is 0.833.

`NS(=O)(=O)c1cc2c(cc1C(F)(F)F)NC(Cc1ccccc1)NS2(=O)=O` (stereo unspecified) [Bendroflumethiazide]: the “fraction of imaged embryos annotated” value came out at 0.875. With `Cc1ncc([N+](=O)[O-])n1CCO` [Metronidazole] the figure was 0.917; with `CCOC(=O)C1=C(C)NC(C)=C(C(=O)OCC)C1c1ccccc1/C=C/C(=O)OC(C)(C)C` [Lacidipine], 0.167; with `CC(=O)OCC(=O)[C@@]12OC(C)(C)O[C@@H]1C[C@H]1[C@@H]3C[C@H](F)C4=CC(=O)C=C[C@]4(C)[C@@]3(F)[C@@H](O)C[C@@]12C` [Fluocinonide], 0.417. For `CC(=O)N(CC(O)CO)c1c(I)c(C(=O)NCC(O)CO)c(I)c(C(=O)NCC(O)CO)c1I` (stereo unspecified) [Iohexol], the “fraction of imaged embryos annotated” value amounted to 0.75.

Turning to `COc1c2occc2c(OC)c2c(=O)cc(C)oc12` [Khellin], the “fraction of imaged embryos annotated” value is 1. Turning to `CN1[C@@H]2CC[C@H]1C[C@@H](OC(=O)C(O)c1ccccc1)C2` (mixture of isomers) [Homatropine hydrobromide (R,S)], the “fraction of imaged embryos annotated” value turned out to be 0.75.

Turning to `O=C1C(O)=C([C@H]2CC[C@H](c3ccc(Cl)cc3)CC2)C(=O)c2ccccc21` [Atovaquone], the “fraction of imaged embryos annotated” value stood at 0.917. With `Cn1c(=O)c2c(ncn2CCO)n(C)c1=O` [Etofylline] the figure was 0.917.

Take `CCN1CCCC1CNC(=O)c1cc(S(N)(=O)=O)ccc1OC` (stereo unspecified) [Sulpiride]: the “fraction of imaged embryos annotated” value was 0.75. Consider `CC[C@]12CCCN3CCc4c(n(c5ccccc45)[C@@](O)(C(=O)OC)C1)[C@@H]32` [Vincamine], for which the “fraction of imaged embryos annotated” value is 0.909. Consider `CCOc1cc(CC(=O)N[C@@H](CC(C)C)c2ccccc2N2CCCCC2)ccc1C(=O)O` [Repaglinide], for which the “fraction of imaged embryos annotated” value was 0.75. For the compound `CN(C)CCc1c[nH]c2ccc(C[C@H]3COC(=O)N3)cc12` [Zolmitriptan], the “fraction of imaged embryos annotated” value was 0.833. In the case of `CC(=O)Nc1ccc(OCC(O)CNC(C)C)cc1` (stereo unspecified) [Practolol], the “fraction of imaged embryos annotated” value worked out at 0.833. For `Cc1ncc([N+](=O)[O-])n1CC(C)O` (stereo unspecified) [Secnidazole], the “fraction of imaged embryos annotated” value stood at 0.833. As for `O=C(COc1ccc(Cl)cc1)N1CCN(Cc2ccc3c(c2)OCO3)CC1` [Fipexide hydrochloride], the “fraction of imaged embryos annotated” value was 0.75. With `N=C(N)N/N=C/c1c(Cl)cccc1Cl` [Guanabenz acetate] the figure was 1; with `NS(=O)(=O)Cc1noc2ccccc12` [Zonisamide], 0.917; with `CCC(=O)O[C@@H](O[P@](=O)(CCCCc1ccccc1)CC(=O)N1C[C@H](C2CCCCC2)C[C@H]1C(=O)O)C(C)C` [Fosinopril], 0.7. With `Nc1ncnc2c1ncn2[C@@H]1O[C@H](CO)[C@@H](O)[C@@H]1O` [Vidarabine] the figure was 0.583; with `Cn1c(=O)c2[nH]cnc2n(C)c1=O` [Aminophylline], 1; with `Cc1nnc(NS(=O)(=O)c2ccc(N)cc2)s1` [Sulfamethizole], 0.667. Turning to `CN(C)CCC=C1c2ccccc2COc2ccccc21` [Doxepin hydrochloride], the “fraction of imaged embryos annotated” value was 0.917. Take `CN(C)[C@@H]1C(O)=C(C(N)=O)C(=O)[C@@]2(O)C(O)=C3C(=O)c4c(O)cccc4[C@@](C)(O)[C@H]3C[C@@H]12` [Tetracycline hydrochloride]: the “fraction of imaged embryos annotated” value stood at 0.778.
